Test results from PubChem BioAssay (Tox21).
Where “and” joins values, the source holds several entries; their conditions need not be identical. Equal entries are not always repeated. Records with an inconclusive call do not appear. More than one record can exist for a structure, and the calls need not agree. Calls of active or inactive are those of the source. Unless noted, the call rests on the fitted dose curve; in most records, active means well fitted curve in the direction sought with a large enough effect in the repeat runs; inconclusive means weak or mixed curves; inactive means no such curve, though single readings can be large; an effect the other way counts as inactive or inconclusive.

Key:
[1] = qHTS assay to identify small molecule antagonists of the glucocorticoid receptor (GR) signaling pathway - cell viability counter screen (AID 720693); further: nearly all actives have a fitted effect of over 55% in size
[2] = qHTS assay for identifying genotoxic compounds that show differential cytotoxicity against isogenic chicken DT40 cell lines with known DNA damage response pathways - wild type cell line (AID 743012); further: nearly all actives have a fitted effect of over 60% in size; further: potency means the concentration at half of the fitted maximal effect
In short: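 Endpoint: CellTiter-Glo luminescence, 30 min RT. Cells: wild type DT40, 300/well. Exposure: compounds in DMSO, 40 h, 37 C/5% CO2, after ~0.5 h pre-incubation.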

[3] = qHTS assay for identifying genotoxic compounds that show differential cytotoxicity against isogenic chicken DT40 cell lines with known DNA damage response pathways - Rev3 mutant cell line (AID 743014); further: nearly all actives have a fitted effect of over 55% in size; further: potency means the concentration at half of the fitted maximal effect
[4] = qHTS assay for identifying genotoxic compounds that show differential cytotoxicity against isogenic chicken DT40 cell lines with known DNA damage response pathways - Rad54/Ku70 mutant cell line (AID 743015); further: nearly all actives have a fitted effect of over 60% in size; further: potency means the concentration at half of the fitted maximal effect
[5] = qHTS assay to identify small molecule antagonists of the androgen receptor (AR) signaling pathway - cell viability counter screen (AID 743033; further: nearly all actives have a fitted effect of over 45% in size)
[6] = qHTS assay to identify small molecule antagonists of the androgen receptor (AR) signaling pathway using the MDA cell line - cell viability counter screen (AID 743041; further: nearly all actives have a fitted effect of over 45% in size; further: potency means the concentration at half of the fitted maximal effect)
In short: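 qHTS viability read-out; MDA-kb2 AR-luc; R1881-stimulated; 16 h exposure at 37C, 0% CO2; CellTiter-Fluor, 30 min; fluorescence intensity.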

[7] = molecular target: Androgen receptor (Homo sapiens) (UniProt P10275); experiment: qHTS assay to identify small molecule antagonists of the androgen receptor (AR) signaling pathway (AID 743035; active means well fitted inhibition curve with a large enough effect in the signal ratio in the repeat runs, not every such curve was filed as active; the % refers to the signal ratio)
In short: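 R1881 agonist challenge of a HEK293 UAS-beta-lactamase AR reporter line in the presence of compound (16 h, 37C); signal taken as FRET fluorescence after 2 h with LiveBLAzer B/G substrate at room temperature.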

[8] = molecular target: Androgen receptor (Homo sapiens) (UniProt P10275); experiment: qHTS assay to identify small molecule agonists of the androgen receptor (AR) signaling pathway (AID 743036; active means well fitted activation curve with a large enough effect in the signal ratio in the repeat runs, with a control signal flat, not every such curve was filed as active; the % refers to the signal ratio; further: potency means the concentration at half of the fitted maximal effect)
In short: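 Cell-based FRET reporter assay: HEK293 line with a UAS-beta-lactamase construct, compounds added in DMSO, 16 h exposure at 37C, then 2 h substrate step at room temperature and fluorescence intensity read.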

[9] = molecular target: Androgen receptor (Homo sapiens) (UniProt P10275); experiment: qHTS assay to identify small molecule agonists of the androgen receptor (AR) signaling pathway using the MDA cell line (AID 743040; further: nearly all actives have a fitted effect of over 20% in size; further: potency means the concentration at half of the fitted maximal effect)
In short: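 Agonist activity is measured as luciferase luminescence in human MDA-kb2 cells whose MMTV reporter responds to both AR and GR. Compounds in DMSO incubate 16 h at 37C, 0% CO2, and ONE-Glo is read after 30 min.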

[10] = molecular target: Androgen receptor (Homo sapiens) (UniProt P10275); experiment: qHTS assay to identify small molecule antagonists of the androgen receptor (AR) signaling pathway using the MDA cell line (AID 743042; further: nearly all actives have a fitted effect of over 55% in size)
In short: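 MDA-kb2 cells (human breast carcinoma, stably carrying an MMTV-luciferase reporter responsive to AR and GR) were plated at 3,000 cells/well and preincubated 5 hr at 37C, then given compound plus R1881 agonist for 16 h. ONE-Glo luminescence was read.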

Measured: Potency

Androgen receptor (Homo sapiens), sequence (P10275 whole entry, looked up): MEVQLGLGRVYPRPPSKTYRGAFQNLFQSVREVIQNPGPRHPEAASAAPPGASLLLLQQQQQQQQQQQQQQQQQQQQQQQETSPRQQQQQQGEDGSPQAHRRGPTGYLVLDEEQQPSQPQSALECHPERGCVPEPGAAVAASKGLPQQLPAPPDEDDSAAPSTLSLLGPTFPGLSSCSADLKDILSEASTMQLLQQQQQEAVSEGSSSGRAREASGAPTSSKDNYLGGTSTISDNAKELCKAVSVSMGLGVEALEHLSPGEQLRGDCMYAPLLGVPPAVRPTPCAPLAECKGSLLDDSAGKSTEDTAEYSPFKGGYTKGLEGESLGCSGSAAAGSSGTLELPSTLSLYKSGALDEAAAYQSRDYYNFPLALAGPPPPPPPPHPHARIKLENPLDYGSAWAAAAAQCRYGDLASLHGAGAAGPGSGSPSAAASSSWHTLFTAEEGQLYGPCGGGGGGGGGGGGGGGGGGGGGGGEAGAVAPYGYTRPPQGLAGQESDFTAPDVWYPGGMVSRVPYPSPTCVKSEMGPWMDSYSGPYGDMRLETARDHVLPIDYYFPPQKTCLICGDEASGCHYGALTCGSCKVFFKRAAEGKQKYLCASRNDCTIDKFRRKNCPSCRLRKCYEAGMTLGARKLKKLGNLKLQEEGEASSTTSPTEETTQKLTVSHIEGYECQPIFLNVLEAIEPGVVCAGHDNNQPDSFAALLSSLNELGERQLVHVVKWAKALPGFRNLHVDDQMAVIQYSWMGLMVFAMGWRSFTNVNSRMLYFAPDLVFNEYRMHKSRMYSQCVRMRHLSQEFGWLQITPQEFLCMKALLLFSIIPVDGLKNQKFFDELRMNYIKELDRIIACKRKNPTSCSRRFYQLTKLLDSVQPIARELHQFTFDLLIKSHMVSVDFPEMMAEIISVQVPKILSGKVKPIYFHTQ

CCCCCCOCCO
inactive: [1] | [2] | [3] | [4] | [5] | [6]

CCCCCCCCCC
inactive: [1] | [2] | [3] | [4] | [5] | [6]

Cc1ccc2oc(=O)ccc2c1
inactive: [1] | [2] | [3] | [4] | [5] | [6]

O=C(Oc1ccccc1)c1ccccc1
inactive: [1] | [2] | [3] | [4] | [5] | [6]

OC[C@H]1O[C@@](CO)(O[C@H]2O[C@H](CO)[C@@H](O)[C@H](O)[C@H]2O)[C@@H](O)[C@@H]1O
inactive: [1] | [2] | [3] | [4] | [5] | [6]

CC(C)c1ccc(S(=O)(=O)O)cc1
inactive: [1] | [2] | [3] | [4] | [5] | [6]

CC1CCC(C(C)C)C(O)C1 (centres undefined)
inactive: all assays above

CC1CCC2CC1C2(C)C (centres undefined)
inactive: [1] | [2] | [3] | [4] | [5] | [6]

CCOC(=O)NNc1nncc2ccccc12
inactive: [1] | [2] | [3] | [4] | [5] | [6]

CCCCCC1=CCCC1=O
inactive: [1] | [2] | [3] | [4] | [5] | [6]

CCc1cccc(C)c1N
inactive: all assays above

C/C=C1/CC2C=CC1C2 (centres undefined)
inactive: [1] | [2] | [3] | [4] | [5] | [6]

O=c1[nH]c(=O)n([C@H]2CCCO2)cc1F
inactive: [1] | [2] | [3] | [4] | [5] | [6]

CC(C)(N)CO
inactive: [1] | [2] | [3] | [4] | [5] | [6]

O=C(O)c1cc(C(=O)O)cc(S(=O)(=O)O)c1
inactive: [1] | [2] | [3] | [4] | [5] | [6]

CCC(O)OCCCOC (centres undefined)
inactive: [1] | [2] | [3] | [4] | [5] | [6]

OCC(CO)(CBr)CBr
inactive: [1] | [2] | [3] | [4] | [5] | [6]

CCCCCCCCC/C=C/CC1CC(=O)OC1=O (centres undefined)
inactive: [1] | [2] | [4] | [5] | [6]
active: [3] 48.6 µM

CC(c1cc2ccccc2s1)N(O)C(N)=O (centres undefined)
inactive: all assays above

COCCCOc1ccnc(CS(=O)c2nc3ccccc3[nH]2)c1C (centres undefined)
active: [2] 23.7 µM and 15.3 µM | [3] 29.8 µM and 24.2 µM | [4] 13.3 µM and 19.3 µM
inactive: [1] | [5] | [6]

CCCCCC/C(C=O)=C\c1ccccc1
inactive: [1] | [2] | [3] | [4] | [5] | [6]

c1ccc2scnc2c1
inactive: [1] | [2] | [3] | [4] | [5] | [6]

Cc1cc(C)c(C)cc1C
inactive: [1] | [2] | [3] | [4] | [5] | [6]

CCCCCCCCCCCCS
inactive: [1] | [2] | [3] | [4] | [5] | [6]

O=C(O)c1cc(=O)c2c(OCC(O)COc3cccc4oc(C(=O)O)cc(=O)c34)cccc2o1
inactive: [1] | [2] | [3] | [4] | [5] | [6]

O=C(CC(C(=O)OC1CCCCC1)S(=O)(=O)O)OC1CCCCC1 (centres undefined)
inactive and 17 µM (active): [2] | [3]
inactive: [1] | [5] | [6]
inactive and 12 µM (active): [4]

CC(C)(C)[C@@H](O)[C@@H](Cc1ccc(Cl)cc1)n1cncn1
inactive: [1] | [5] | [6]
active: [3] 30.6 µM | [4] 61.1 µM
inactive and 48.5 µM (active): [2]

CCCCCCCC(=O)OC
inactive: [1] | [2] | [3] | [4] | [5] | [6]

CCCCCC(N)=O
inactive: [1] | [2] | [3] | [4] | [5] | [6]

N[C@@H](Cc1cc(I)c(Oc2cc(I)c(O)c(I)c2)c(I)c1)C(=O)O
inactive: [1] | [2] | [3] | [4] | [5] | [6]

Cc1cccc(O)c1
inactive: [1] | [2] | [3] | [4] | [5] | [6]

ON=C1CCCCC1
inactive: [1] | [2] | [3] | [4] | [5] | [6]

O=C(O)c1ccc(C(=O)O)cc1
inactive: [1] | [2] | [3] | [4] | [5] | [6]

O=S1(=O)CC=CC1
inactive: [1] | [2] | [3] | [4] | [5] | [6]

c1c[nH]cn1
inactive: [1] | [2] | [3] | [4] | [5] | [6]

CCCCCCCCCCCCCCCO
inactive: [1] | [2] | [3] | [4] | [5] | [6]

O=C(O)CCCC[C@@H]1SC[C@@H]2NC(=O)N[C@@H]21
inactive: [1] | [2] | [3] | [4] | [5] | [6]

CCC(O)OC(O)CC (centres undefined)
inactive: [1] | [2] | [3] | [4] | [5] | [6]

CCN(CC)c1ccc(C(=O)c2ccccc2C(=O)O)c(O)c1
inactive: [1] | [3] | [4] | [6]

O=C=NCCCCCCN=C=O
inactive: [1] | [2] | [3] | [4] | [5] | [6]

COc1ccc2cc([C@H](C)C(=O)O)ccc2c1
inactive: [1] | [5] | [6]

C[C@H]1C[C@@H]2[C@H]([C@@H](O)C[C@@]3(C)[C@H]2CC[C@]3(O)C(=O)CO)[C@@]2(C)C=CC(=O)C=C12
active: [8] 32.3 nM and 49 nM | [9] 50.7 nM and 38.6 nM
not listed: [5] | [7]
inactive: all other assays above

Nc1cc([N+](=O)[O-])ccc1O
active: [6] 54.5 µM and 60.8 µM
not listed: [1] | [7]
inactive: all other assays above

O=C(OCCOCCOC(=O)c1ccccc1)c1ccccc1
inactive: [1] | [2] | [4] | [6]

Cc1occc(=O)c1O
inactive: [1] | [2] | [3] | [4] | [6]

Cc1cnc(C(=O)NCCc2ccc(S(=O)(=O)NC(=O)NC3CCCCC3)cc2)cn1
inactive: [1] | [5] | [6]

CCCCCCCCCCCCc1ccccc1
inactive: [1] | [2] | [3] | [4] | [6]

CC[C@H](C)C(=O)O[C@H]1C[C@@H](C)C=C2C=C[C@H](C)[C@H](CC[C@@H]3C[C@@H](O)CC(=O)O3)[C@H]21
active: [2] 53.1 nM and 5.52 µM and 682 nM | [3] 8.4 nM and 391 nM and 3.8 nM | [4] 53.1 nM and 2.77 µM and 136 nM
inactive: [1] | [6]

CN(C)CCOCCN(C)C
inactive: [1] | [2] | [3] | [4] | [6]

O=C1CCC(N2C(=O)c3ccccc3C2=O)C(=O)N1 (centres undefined)
inactive: [1] | [2] | [3] | [4] | [6]

O=C(O)c1ccccc1C(c1ccc(O)cc1)c1ccc(O)cc1
not listed: [5]
inactive: all other assays above

CCCCCOC(C)=O
inactive and 68.6 µM (active): [3]
inactive: [1] | [2] | [4] | [6]

O=C(O)c1ccc2c(c1)C(=O)OC2=O
not listed: [5]
inactive: all other assays above
